In PubChem BioAssay AID1671194 (National Center for Advancing Translational Sciences (NCATS), 2021) one finds Potency data, which are given here for 88 compounds.

SMILES strings stand for the structures. The whole screen tested about 140,000 compounds, of which about 240 (0.17%) were called active. Where a call stands in place of a potency, no number is given. Another 9% or so got no clear call; they are omitted. Calls come from the whole dose curve; as a rule, active = well fitted inhibition curve with a large enough effect; inconclusive = small, poorly fitted or top-dose-only effect; inactive = no such curve, though single readings can be large or run the other way. The sample as a whole holds a higher share of actives than the screen did.
Potency is the fitted concentration of half-maximal effect.

The nature of the experiment: Primary qHTS assay for inhibitors of alpha-synuclein gene (SNCA) expression. Note: nearly all actives have a fitted effect of over 45% in size. The note with it: HEK-293 SNCA-luciferase knock-in, luminescence, 24 h; series mostly up to 57.2 µM. In general terms: qHTS replaces the single test concentration by a dilution series.
As to `O=C1NCCc2[nH]c(-c3ccncc3)cc21`, the Potency was 3.41 µM (active). In the case of `CCS(=O)(=O)NCC1(COc2ccc(C(F)(F)F)cn2)C[C@@H](O)[C@@H](O)C1` (stereo partly drawn), the Potency result was “inactive”. In the case of `COc1ccccc1Nc1ccnc(N2CCC(C(=O)N3CCC(c4ccccc4)CC3)CC2)n1`, the Potency result was “inactive”.

Regarding `Cc1ccc(S(=O)(=O)N2CCC3(CC2)C(=O)N(CC(=O)NC(C)C)CN3c2ccccc2)cc1`, the Potency result is “inactive”. Turning to `Cc1nn2c(c1-c1ccccc1-c1ccccc1)N(C(=O)CN1CCOCC1)CCC2`, the Potency entry is “inactive”. For `CCCS(=O)(=O)N1CCC(CCOC)(NC(=O)NCC)CC1`, the Potency entry is “inactive”.

Consider `Cc1cn2nc(C(=O)Nc3ccc(F)cc3C)cc2c(N(C)Cc2ccccc2)n1`, for which the Potency entry is “inactive”. On to `O=C(Cc1c[nH]c2ncc(-c3ccccc3F)cc12)N1CCOCC1`, for which the Potency entry was “inactive”. For `O=C(NCCc1ccccn1)c1ccc2c(c1)N(S(=O)(=O)c1ccccc1)CC2`, the Potency entry was “inactive”. Consider `CC(C)CN(CC1CN(C(=O)Cc2cccs2)CCO1)C(=O)c1cccc2ccccc12` (stereo not drawn), for which the Potency entry was “inactive”. With `CN(C)CCc1c[nH]c2ccc(Cn3cncn3)cc12` the figure was 2.71 µM (active); with `CCc1cccc2c(C(CC(=O)NC(C)CC)c3cccc(OC)c3)c[nH]c12` (stereo not drawn), “inactive”.

In the case of `Oc1ccccc1CN1CCOC[C@H]1c1ncc(-c2ccc(C(F)(F)F)cc2)[nH]1`, the Potency entry was “inactive”.

As for `CCOc1ccccc1C(=O)N1CCC(Cc2nc(-c3ccccc3)no2)CC1`, the Potency result was “inactive”.

In the case of `C[C@@H](O)[C@H](N)C(=O)N1CCc2onc(-c3cccc4ccccc34)c2C1`, the Potency entry is “inactive”. Turning to `COc1cccc(-c2cccc(C(=O)N3CCCC3C(=O)NCc3ccccc3Cl)c2)c1` (stereo not drawn), the Potency entry was “inactive”. As to `N#Cc1ccc(CN2CCN(c3nccc(Cl)n3)C(=O)C2)cc1`, the Potency entry is “inactive”.

For `Cc1ccc2c(C(=O)N3CCCC(C#N)C3)cc(-c3cnn(C(C)C)c3)nc2c1` (stereo not drawn), the Potency entry is “inactive”. The same measure for `COc1cccc(-c2ccc(C(=O)N3CCC(C(=O)NCc4cccs4)CC3)cc2)c1`: “inactive”. With `O=C1NC2(CCCN([S+](=O)([O-])c3ccccc3)C2)COc2ccccc21` (stereo not drawn) the entry was “inactive”; with `CC1(c2cccnc2)N(CCOc2ccccc2)C(=O)OC12CCN(C(=O)c1cccc(Cl)c1)CC2` (stereo not drawn), “inactive”.

For the compound `CC(C)NC(=O)C1CCC(Cn2c(=O)c3sccc3n(Cc3ccc(F)cc3)c2=O)CC1` (stereo not drawn), the Potency entry is “inactive”. With `COc1ccc(-c2ccc3c(n2)CN(CCOc2ccccc2)C(=O)CO3)cc1F` the entry was “inactive”; with `CC1=C(C(=O)N(C)C)C(c2ccc(Cl)cc2)N2C(CC(=O)NCc3ccco3)=CSC2=N1` (stereo not drawn), “inactive”; with `O=[S+]([O-])(c1ccccc1)N1CC2(CCCCN2Cc2cccnc2)Cc2ccccc21` (stereo not drawn), “inactive”. The same measure for `Cn1ncc2c(C(=O)NCc3cccs3)cc(-c3ccc(Cl)nc3)nc21`: “inactive”. Consider `CN1C(=O)[C@@H]2C[C@@H](O)CN2C2(CN(Cc3ccoc3)C2)C1=O`, for which the Potency result is “inactive”. Regarding `O=S(=O)(c1ccccc1)N1CCC(CCOc2ccccc2)C1` (stereo not drawn), the Potency result is “inactive”. On to `COCC(=O)N1CCCC(C(=O)N2CCC3(CC2)CC(=O)Nc2ccccc2O3)C1` (stereo not drawn), for which the Potency entry was “inactive”. For `Cc1cccc(OCCc2noc(C3CCCN(Cc4ccccc4C#N)C3)n2)c1` (stereo not drawn), the Potency result is “inactive”. As to `CCCNC(=O)C1CCC(Cn2c(=O)c3sccc3n(Cc3ccccc3F)c2=O)CC1` (stereo not drawn), the Potency entry is “inactive”. On to `COc1ccccc1-c1cc(C(=O)NCCSC)nn2cccc12`, for which the Potency entry is “inactive”. With `Cc1cccc(-c2nc3ccc(C(=O)N4CCCCC4)cc3o2)n1` the figure was 7.94 µM (active); with `Cn1nc(C2CC2)cc1NC(=O)c1ccc(C(F)(F)F)cc1`, “inactive”; with `CN1C[C@H](O)C[C@H]1c1nnc2n1CCN(C(=O)c1cc3ccccc3[nH]1)CC2`, “inactive”. With `Cn1cccc1C(=O)N1C[C@@H](COc2ccccc2)[C@H](C(N)=O)C1`, the Potency entry is “inactive”. As to `Cc1ccccc1CN1Cc2nc(NCc3ccncc3)ccc2OCC1=O`, the Potency result is “inactive”. As for `COCCCn1c(C)cnc1CC1CCN(C(=O)CC2CCCCC2)CC1`, the Potency result was “inactive”. On to `N[C@@H]1CCN(Cc2cccc(Oc3ccc(F)cc3)c2)C[C@H]1O`, for which the Potency entry is “inactive”. Take `O=S(=O)(c1ccccc1)N1CCC(F)(c2nc(Cc3ccccc3)no2)CC1`: the Potency result was “inactive”. As for `O=C(c1cccs1)N1CCCCCC1CN1CCCC1` (stereo not drawn), the Potency result is “inactive”.

For `CCN1CCN(C(=O)c2ccc3nnc(-c4ccc(OC(F)(F)F)cc4)n3c2)CC1`, the Potency entry is “inactive”.

Consider `CNC(=O)[C@H]1C[C@H](Oc2ccccc2)CN1C(=O)CCn1nc(C)cc1C`, for which the Potency entry was “inactive”. For the compound `O=C(c1ccccc1Cl)N1CCCN(c2cc(-c3ccc(F)cc3)[nH]n2)CC1`, the Potency result was “inactive”.

Consider `CCOC(=O)C1CCCN(C(=O)Cc2ccc(N(Cc3cccc(F)c3)C(=O)c3ccco3)cc2)C1` (stereo not drawn), for which the Potency entry is “inactive”. In the case of `CCCn1c(NCc2ccccc2F)nc2ccccc21`, the Potency result is “inactive”. The same measure for `COCCNC(=O)c1nc2sccn2c1-c1cccc(OC)c1`: “inactive”; for `CCOc1ccc(NC(=O)CN(Cc2ccccc2)S(=O)(=O)c2ccc(Cl)cc2)cc1`: “inactive”; for `Cc1cc(C)cc(-n2ccnc2SCC(=O)Nc2nc3ccccc3s2)c1`: “inactive”. For the compound `COc1ccc(NC(=O)[C@@H]2C[C@@H](c3ccc(F)cc3)N(CCOc3ccccc3)C2)cn1`, the Potency result was “inactive”.

For `COc1ccc(-c2nc(CN3CCOC(CN)C3)c(C)o2)c2ccccc12` (stereo not drawn), the Potency entry was “inactive”.

For `COc1ccc(Cc2nnc3ccc(C(=O)NCCc4ccc(F)cc4)cn23)cc1`, the Potency entry is “inactive”. `COCCN1C[C@H]2CN(C)c3ccccc3[C@@H]2N(C(=O)CC2CCCC2)CCC1=O`: the Potency result was “inactive”. As for `COc1cccc(CC(=O)NC2CCN(c3cc(-c4ccc(F)cc4)[nH]n3)C2)c1` (stereo not drawn), the Potency entry was “inactive”. `O=C1Nc2ccccc2C2(CCN(S(=O)(=O)c3cccc(C(F)(F)F)c3)C2)O1` (stereo not drawn): the Potency result is “inactive”.

Consider `Cc1nn2c(c1-c1ccccc1-c1ccccc1)N(CC1CC1)CCC2`, for which the Potency is 2.51 µM (active). With `O=C(NCC1Cn2cccc2CN1Cc1ccccc1)c1ccco1` (stereo not drawn) the entry was “inactive”; with `COCc1nnc(NC(=O)C2c3ccccc3C(=O)N(C3CCCC3)C23CCCC3)s1` (stereo not drawn), “inactive”; with `CNC(=O)C1CCCCN1Cc1ccc(-c2cccs2)cc1` (stereo not drawn), “inactive”. Turning to `CC(=O)N1CCN(C(=O)c2ccc3nc(-c4ccncc4)oc3c2)CC1`, the Potency entry was “inactive”.

As to `O=C(Nc1ccc([C@H]2OCC(=O)N(Cc3ccc(F)cc3)[C@@H]2CO)cc1)c1cccnc1`, the Potency entry is “inactive”. For the compound `Cc1ccc([S+](=O)([O-])N2CCN(C(=O)c3nc4cccnc4n(C4CCCC4)c3=O)CC2)cc1`, the Potency entry was “inactive”. On to `COc1cccc(C(=O)N2CCCC(C(=O)N3CCC(c4nc5ccncc5[nH]4)C3)C2)c1` (stereo not drawn), for which the Potency result was “inactive”. With `O=c1c2nc(-c3ccccc3)ccc2ncn1Cc1ccccc1` the entry was “inactive”.

Consider `Cc1ccc(OCCn2c(CNc3ccccc3C)nc3ccccc32)cc1`, for which the Potency entry was “inactive”. The same measure for `O=C(NCCc1ccccc1)c1ccc2nnc(C3CCCC3)n2c1`: “inactive”; for `CCc1nc2c(c(-c3ccc(O)cc3)n1)CCN(Cc1cccc(OC)c1)CC2`: “inactive”; for `CC1=C[C@@H](CNC(=O)Nc2ccccc2)[C@H](C(C)C)C[C@H]1CC(=O)NCCN(C)C`: “inactive”. In the case of `Cc1nonc1CC(=O)NC1CC(=O)N(Cc2cccc3ccccc23)C1` (stereo not drawn), the Potency result is “inactive”. For the compound `O=C(CCn1ccn2nc3c(c2c1=O)CCCC3)Nc1ccc(Cl)c(C(F)(F)F)c1`, the Potency result was “inactive”. Regarding `O=C1CCN(S(=O)(=O)c2ccc3c(c2)CCC3)CCCC(c2nc(-c3cnccn3)no2)CCN1` (stereo not drawn), the Potency result was “inactive”. The same measure for `Cc1ccc(-c2ccccc2CN2CCN(C(=O)NC(C)C)CC2)cc1Cl`: “inactive”. In the case of `COc1ccc(CC2CCOC3(CCN(C(=O)NCC(C)C)CC3)C2)cc1` (stereo not drawn), the Potency result was “inactive”.

For the compound `COc1ccc(CN2CCN(c3ccccc3)CC2C)c(OC)c1OC` (stereo not drawn), the Potency entry is “inactive”. For `CCOC(=O)C1(Cc2ccc(F)cc2F)CCCN(Cc2cccc(OC)c2O)C1` (stereo not drawn), the Potency result was “inactive”.

As to `CCn1cc2nc(SCc3ccccc3Cl)n(CCc3ccccc3)c(=O)c2n1`, the Potency was 14.1 µM (active). Turning to `O=C1[C@@H]2C[C@@H](O)CN2C2(CN(C3CCC3)C2)C(=O)N1Cc1ccccc1`, the Potency result was “inactive”.

On to `COc1cccc(CCC(=O)N2CCCN(S(C)(=O)=O)c3ccccc32)c1`, for which the Potency entry was “inactive”.

In the case of `Oc1ccc(-c2nc(C3CC3)nc3c2CN(Cc2ccc(F)cc2)CC3)cc1`, the Potency entry is “inactive”. The same measure for `CCOC(=O)C1CCCN(C(=O)c2ccc3oc(-c4ccccn4)nc3c2)C1` (stereo not drawn): “inactive”; for `O=C(NC1CCCCC1)[C@H]1O[C@H](CCN2CCNCC2)CC[C@@H]1O`: “inactive”. In the case of `Cc1noc([C@@H]2CN(CCCc3ccccc3)C[C@H]2CO)n1`, the Potency result is “inactive”. Take `O=C(c1nc2cccnc2n(Cc2ccccc2)c1=O)N1CCN([S+](=O)([O-])c2ccccc2)CC1`: the Potency result is “inactive”.

As to `O=C(O)CCC(=O)N1Cc2ccccc2CC2(CCN(Cc3ccc(O)cc3)C2)C1` (stereo not drawn), the Potency entry was “inactive”.

`CCN(CC)CCNC(=O)C1N(C(C)C)C(=O)C12CCCC2` (stereo not drawn): the Potency entry was “inactive”. For the compound `CCN1C(=O)c2ccccc2Sc2ccc(NC(=O)Cc3ccc(OC)cc3)cc21`, the Potency entry was “inactive”.

In the case of `COc1ccc(CC(=O)N2CC[C@@H](CC(=O)O)[C@@H](CCN(C)c3ccccc3)C2)cc1`, the Potency result was “inactive”.

For the compound `Cc1ccc(CN2CCC(Oc3cnc4c(ccn4CCN[S+](C)(=O)[O-])c3)CC2)c(F)c1`, the Potency result is “inactive”.
